The structures appear in SMILES notation. About 200 (20%) of roughly 1,000 compounds were called active. Not all results are given here. Results with a measured potency or affinity are listed apart. Values without a mark were called inactive. Cut-off read from the data, not from the text of the source: active = inhibition above about 55%; inactive = the rest.

For this experiment, the target named is Dual specificity protein phosphatase 3 (Homo sapiens) (UniProt P51452). Kind of experiment: VHR1 phosphatase inhibitors, biochemical (AID 1878). The conditions noted are these: recombinant VHR phosphatase, fluorogenic substrate; at 13.3 µM; active compounds read high.
Dual specificity protein phosphatase 3 (Homo sapiens), sequence (P51452 whole entry, looked up): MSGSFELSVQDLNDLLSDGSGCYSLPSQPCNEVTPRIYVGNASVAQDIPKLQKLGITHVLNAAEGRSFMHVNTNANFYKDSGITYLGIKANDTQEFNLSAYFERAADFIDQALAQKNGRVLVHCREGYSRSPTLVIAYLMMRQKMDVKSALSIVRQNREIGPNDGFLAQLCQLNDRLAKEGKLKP
As usually defined, the inhibition is the drop in the measured response relative to a control, in per cent. For `O=C(Nc1ccccc1Cl)c1cc2ccccc2o/c1=N\O`, the inhibition was -1%.

Turning to `O=C(/C=C/c1c(Cl)nc2ccccn12)N1CCN(c2ccc(F)cc2)CC1`, the inhibition is 26.8%.

Turning to `COc1ccc(NC(C)=O)cc1NC(=O)CSc1nnc(C2CCCCC2)n1N`, the inhibition was 0.2%.

On to `Cc1cc2nc(/C=C/c3nc4cc(C)c(C)cc4[nH]3)[nH]c2cc1C`, for which the inhibition is 82.4% (active).

For `O=C(Nc1cccc(O)c1)C1CC(c2cccc(Br)c2)=NO1` (configuration not stated), the inhibition was 6.5%.

For `CCN1CCN(CCCNC(=O)CS(=O)(=O)Cc2nc(-c3ccccc3C)oc2C)CC1`, the inhibition is -9.5%.

With `CN(C)c1ccc(N=Cc2cccn2C)cc1`, the inhibition is 0.6%.

On to `C/C=C/c1ccc(OCC(O)CNCCc2ccc(OC)cc2)c(OC)c1` (configuration not stated), for which the inhibition was 11.7%.

In the case of `COc1ccc2[nH]c(=O)c(-c3noc(-c4ccc(F)cc4)n3)cc2c1`, the inhibition is 97.2% (active).

For `C/C(=N\NC(=O)c1nnn(-c2nonc2N)c1C)c1ccc(OCc2ccccc2)cc1`, the inhibition is 8.6%.

As to `O=C(NC(=S)Nc1ccccn1)c1ccc(-c2ccccc2)cc1`, the inhibition was 0.9%.

As for `CCCC(=O)Nc1c(-c2ccc(C)cc2)c(=O)c2ccccc2n1C`, the inhibition is 2.1%.

For the compound `CCc1c(C)nc2c(-c3ccccc3)c(-c3ccccc3)[nH]n2c1=O`, the inhibition was 1.4%.

As to `O=S(=O)(NCCc1csc(-c2cccnc2)n1)c1ccc(F)cc1`, the inhibition is -3.7%.

As for `COc1ccc(CCC(=O)NCCc2cnc[nH]2)cc1`, the inhibition is -0.5%.

Turning to `Cc1cc(C)cc(N2CC(O)=C(c3nc4ccccc4c(=O)[nH]3)C2=N)c1`, the inhibition was 60.5% (active).

Turning to `CC(O)CNc1nc2c(c(=O)n(Cc3ccc(Cl)cc3)c(=O)n2C)n1C` (configuration not stated), the inhibition was 27.1%.

With `CCOc1ccc(S(=O)(=O)N2CCOCC2)cc1NC(=O)CSCC(=O)Nc1cccc(C)c1`, the inhibition was -2.1%.

`CCCCN1C(=O)/C(=C2\SC(N3CCOCC3)=NC2=O)c2ccccc21`: the inhibition is 1.9%.

In the case of `NC(=O)C(c1ccc(F)cc1)c1ccc(C(=O)c2ccccc2)cc1` (configuration not stated), the inhibition was 18.3%.

Regarding `O=C(Nc1ccnn1C1CCN(C2CCCC2)CC1)c1ccccc1`, the inhibition was -11.4%.

For `O=C(Nc1cccc2ncccc12)c1ccccc1F`, the inhibition was -0.8%.

With `Cc1ccc(C(C(=O)NC2CCCC2)N(Cc2ccc(F)cc2)C(=O)c2snc(C(N)=O)c2N)o1` (configuration not stated), the inhibition was 10.6%.

Take `CC1CCCCN1CCCNC(=O)CCCN1C(=O)c2cccnc2Sc2ccccc21` (configuration not stated): the inhibition is -12.7%.

With `CCOc1ccc(-n2c(SCC(=O)N3CCc4ccccc43)nnc2-c2c[nH]c3ccccc23)cc1`, the inhibition is 83.6% (active).

As for `COc1cc(N=Cc2c(CO)cnc(C)c2O)cc(OC)c1OC`, the inhibition is -8.3%.

Consider `O=C(c1cccc([N+](=O)[O-])c1)c1ccc2c(c1)C(=O)N(c1c[nH]c(=O)[nH]c1=O)C2=O`, for which the inhibition was -0.9%.

`Cc1c(C)c2cc(Cl)c(OCC(=O)NC3CC(C)(C)NC(C)(C)C3)cc2oc1=O`: the inhibition was -11.9%.

As for `COc1ccccc1CCNC(=O)CNC(=O)c1ccc2ccccc2c1`, the inhibition was -4.1%.

As for `Cc1ccc(S(=O)(=O)NC(CC(=O)NC2CCCC2)c2ccco2)cc1` (configuration not stated), the inhibition was 23.6%.

As to `Cc1cccc(NC(=O)CN2C(=O)S/C(=C\c3cccn3-c3cccc(C(=O)O)c3)C2=O)c1`, the inhibition is 75.6% (active).

As for `Cc1nnc(NC(=O)c2cccc(Br)c2)s1`, the inhibition is 4%.

In the case of `O=c1[nH]c(NCCO)nnc1Cc1ccccc1`, the inhibition was -18.8%.

As for `CCCOc1ccc(Cn2c(=O)oc3ccc(C)cc32)cc1`, the inhibition was 7.7%.

With `Cc1ccc(N2C(=O)c3ccccc3C2=O)nc1`, the inhibition is -3.1%.

Take `CC(C)(C)c1ccc2c(c1)OC(C(=O)N/N=C\c1ccc[nH]1)CO2` (configuration not stated): the inhibition is 6.8%.

As to `Fc1cccc(/C=N/n2c(C3CCCCC3)n[nH]c2=S)c1`, the inhibition is 0.6%.

Turning to `O=c1[nH]c(=O)c2nc3c4ccccc4c4ccccc4c3nc2[nH]1`, the inhibition is 80.4% (active).

In the case of `COc1ccccc1C(=O)NNC(=O)CCN1C(=O)/C(=C\c2ccccc2)SC1=S`, the inhibition was 38.1%.

For the compound `COCCCNC(=O)c1ccc(CS(=O)(=O)c2ccccc2OC)o1`, the inhibition is -5.7%.

As for `COc1ccc(NCCC(O)c2ccc(Cl)cc2)cc1` (configuration not stated), the inhibition is -2%.

Regarding `CCOC(=O)c1ccc(N/N=C/c2cc(Br)cc([N+](=O)[O-])c2O)cc1`, the inhibition is 27.8%.

With `CCC1CCCCN1CCCNC(=O)c1cn(C)c2ccc(S(=O)(=O)N3CCOCC3)cc2c1=O` (configuration not stated), the inhibition is -9.8%.

For the compound `CSc1ncccc1C(=O)NC1CCN(Cc2ccccc2)CC1`, the inhibition is 2.3%.

In the case of `COc1cc(C(=O)OC2C[C@H]3CC[C@@H](C2)N3C)ccc1O` (some centres not stated), the inhibition is -1.1%.

In the case of `CN(C)S(=O)(=O)c1ccc(C(=O)N2CC(=O)Nc3ccc(F)cc3C2c2ccc(F)cc2)cc1` (configuration not stated), the inhibition is 26.6%.

Regarding `CC(C(=O)NCCCc1ccccc1)n1cccc1C(=O)c1ccccc1` (configuration not stated), the inhibition is 17.1%.

Turning to `Cc1ccccc1OCCCN1CCOCC1`, the inhibition is 2%.

With `COc1ccc(N(C(=O)CNC(=O)c2ccco2)C(C(=O)NC2CCCCC2)c2ccncc2)cc1` (configuration not stated), the inhibition is -11%.

For the compound `Cc1ccc(N=Nc2cc(C)ccc2O)c(C)c1`, the inhibition is 0.1%.

For `CC(C)Cn1c(C23CC4CC(CC(C4)C2)C3)n[nH]c1=S`, the inhibition was 10%.

Regarding `COc1cc(C(=O)NCCC(=O)NCc2c(F)cc(F)cc2F)cc(OC)c1OC`, the inhibition is 21.2%.

As for `COC(=O)c1ccnc(/C=N/O)c1`, the inhibition is 9.3%.

Turning to `CCCc1cc(SCC(=O)Nc2c(C)n(C)n(-c3ccccc3)c2=O)n2c(nc3ccccc32)c1C#N`, the inhibition is 98.7% (active).

Consider `COc1ccc(NC(=O)NCCN2CCCCC2)cc1`, for which the inhibition is -10.3%.

Turning to `CN(C(=O)COC(=O)c1cc(F)c(F)cc1Cl)c1ccccc1`, the inhibition is -7.5%.

With `CC1Cc2cc(-c3csc(N)n3)ccc2O1` (configuration not stated), the inhibition was 7.6%.

Turning to `COC(=O)C1CCN(Cc2c(C(=O)N3C[C@@H](C)O[C@@H](C)C3)nc3ccc(Cl)cn23)CC1`, the inhibition was 19%.

As for `CC1=C(C(=O)OC(C)C)C(c2ccc(Cl)cc2)n2c(s/c(=C\c3ccc(OCC(=O)O)cc3)c2=O)=N1` (configuration not stated), the inhibition is 97.4% (active).

On to `C[C@]12CCC3=C4CCC(=O)C=C4CC[C@H]3C1CC[C@@H]2O` (some centres not stated), for which the inhibition is 14.2%.

Regarding `CCCN1C2CCCC1CC(NC(=O)c1ccc(C(C)(C)C)cc1)C2` (configuration not stated), the inhibition was -2.3%.

For `O=c1c2c3nc4ccccc4nc3n(-c3ccc4c(c3)OCCO4)c2ncn1C1CCCC1`, the inhibition is 96.5% (active).

In the case of `c1cc(-c2nnc3sc(C4CCCCC4)nn23)ccn1`, the inhibition was -3.4%.

Take `Cn1c(=O)c2[nH]c(N3CCCCC3)nc2n(C)c1=O`: the inhibition was 6.6%.

`CC(C)OC(=O)CCCNc1ccc([N+](=O)[O-])cc1[N+](=O)[O-]`: the inhibition is 5.9%.

Regarding `CN(C)N1C(N)=C(C#N)C(c2cccc(Cl)c2)C2=C1CCCC2=O` (configuration not stated), the inhibition was 0.6%.

Regarding `CC(C)(C)SC(=O)C[C@@H]1NS(=O)(=O)OC2CCCCC21` (some centres not stated), the inhibition was 24.7%.

On to `Nc1c(C(=O)NC2CC2)sc2nc3c(c(-c4ccco4)c12)CC/C3=C/c1ccco1`, for which the inhibition was 11.4%.

Regarding `O=C(O)c1ccc(NC(=S)NC(=O)C(c2ccccc2)c2ccccc2)cc1`, the inhibition was -6.3%.

As for `O=C(Cn1cncn1)N/N=C/c1ccccc1Cl`, the inhibition is -4.5%.

Regarding `Cc1ccc(N2C(=O)CC(N3CCN(S(=O)(=O)c4ccccc4)CC3)C2=O)c(C)c1` (configuration not stated), the inhibition was -2.4%.

Consider `COc1ccc(S(=O)(=O)N2CCCOC2CNC(=O)C(=O)NC2CCCC2)cc1` (configuration not stated), for which the inhibition was -10.2%.

As to `O=C(NN1C(=O)C2C(C1=O)C1C=CC2C12CC2)c1ccccc1` (configuration not stated), the inhibition is 3.2%.

For `CCCN1C2CCCC1CC(NC(=O)NC13CC4CC(CC(C4)C1)C3)C2` (configuration not stated), the inhibition is 25.2%.

Consider `Cc1cc(-n2c(SCC(=O)NCCC3=CCCCC3)nc3n[nH]c(C)c3c2=N)ccc1Cl`, for which the inhibition is 15.1%.

Turning to `Cc1ccc(/C=C2/Sc3ccc(C(=O)NCc4ccccn4)cc3NC2=O)cc1`, the inhibition is 93.9% (active).

As to `COc1ccc(N(C)S(=O)(=O)c2ccc3c(c2)NC(=O)CC(=O)N3)c(OC)c1`, the inhibition was 7.8%.

Consider `CCCN1C2CCCC1CC(NC(=O)c1ccccc1OC)C2` (configuration not stated), for which the inhibition was -6.6%.

As to `Cc1ccc(OCC(=O)Nc2ccc(C(N)=O)cc2)cc1`, the inhibition is 19.4%.

Take `N#C/C(=C\c1ccc(OCc2ccc(Br)cc2)cc1)C(=O)Nc1cccc(C(=O)O)c1`: the inhibition was 87.5% (active).

On to `Cc1c(CCCN)c2ccccc2n1Cc1ccccc1`, for which the inhibition is -12.5%.

With `COC(=O)c1cc(S(=O)(=O)N2CCCCC2)c[nH]1`, the inhibition was 4.2%.

Take `O=C(O)C1Nc2c(Cl)cc(Cl)cc2C2C=CCC12` (configuration not stated): the inhibition was 89.8% (active).

`COc1ccc2c(c1)cc(C(=O)N[C@@H](Cc1ccccc1)C(=O)N[C@@H](C)C(=O)O)n2C`: the inhibition was -10.4%.

As for `COc1ccc(C2NC(=O)CCC2[N+](=O)[O-])cc1OC` (configuration not stated), the inhibition was -5.6%.

Regarding `Cc1[nH]c(=O)[nH]c(=O)c1S(=O)(=O)Nc1ccc(Br)cc1F`, the inhibition was 4.3%.

Turning to `CCC(C)(C)NC(=O)CN(C(=O)CCC(=O)Nc1nccs1)c1ccc2c(c1)OCCO2`, the inhibition is 1.8%.

As to `COc1cc(OC)nc(Oc2cc(C=O)ccc2OC)n1`, the inhibition is 19.7%.

`CC1CCCCN1CC(O)COc1ccc(OCC(O)CN2CCCCC2C)cc1` (configuration not stated): the inhibition was -5.3%.

`Cc1cc(OCc2cc(C(=O)N(C)CCCN3CCOCC3)no2)cc(C)c1Cl`: the inhibition was -10.5%.

Turning to `O=[N+]([O-])c1cccc2c([As](=O)(O)O)cccc12`, the inhibition is 0.9%.

`Cc1[nH][nH]c(=O)c1C(c1cc(Br)ccc1O)c1c(C)[nH][nH]c1=O`: the inhibition is 3.3%.
